Compound activity: PubChem, National Center for Advancing Translational Sciences (NCATS)
KB-3-1 cytotox: kills parental KB-3-1 adenocarcinoma cells; KB-3-1 viability, CellTiter-Glo ATP luminescence, 72 h; Potency, µM (series often up to 46.1 µM), most hits filed as cytotoxic; actives 1.4% (n = 400,000); also: % is scaled to controls: 0 for no effect and ±100 for the full control effect; nearly all actives have a fitted effect of over 60% in size
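Luminescent ATP read-out (CellTiter-Glo) measures survival of drug-naive KB-3-1 cells after 72 h compound exposure at 37 °C. Titration series was screened from lowest to highest concentration, with DMSO vehicle plates as background controls.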
ATXN viability: cell viability loss in ATXN counter-screen; S2 cells (HEK-293 line with an ATXN2-luciferase reporter) viability, CellTiter-Fluor protease fluorescence, 24 h; Potency, µM (series often up to 56.7 µM), most hits filed as cytotoxic; actives 0.49% (n = 400,000); AID 651635; also: nearly all actives have a fitted effect of over 40% in size
KB-V1 MDR tox: KB-V1 MDR subline cytotoxicity; KB-V1 MDR cells viability, CellTiter-Glo, 72 h; Potency, µM (doses to about 46.1 µM), hits mostly cytotoxic; actives 3.4% (n = 400,000); AID 1347076; also: % is scaled to controls: 0 for no effect and ±100 for the full control effect; nearly all actives have a fitted effect of over 60% in size
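In this primary screen, KB-V1 cells overexpressing P-gp are incubated with library compounds (lowest to highest concentration) for 72 h at 37 degrees C before a luminescent ATP viability read.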
HT1080-NT tox: kills 2HG-producing HT-1080-NT fibrosarcoma cells. AID 686970. Potency, µM (series often up to 46.1 µM), without a hit: at the top dose activity, negative = less viability, actives largely listed as cytotoxic. HT-1080-NT fibrosarcoma viability, CellTiter-Glo ATP luminescence, 48 h. actives 1.6% (n = 360,000);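 also: NT is the 2HG producing partner of a matched IDH1 knockdown line; 0% = DMSO-treated cells and -100% = media-only wells without cells; nearly all actives have a fitted effect of over 55% in size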
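Read-out is CellTiter-Glo luminescence after 10 minutes at room temperature, following 48 hours' compound treatment of HT-1080-NT cells (750 cells/well, RPMI, 5% FBS, 37 degrees C).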
ATXN2 expr inh: ATXN2 expression inhibition; HEK-293 ATXN2-luciferase reporter, luminescence, 24 h; Potency, µM (series often up to 57 µM), without a hit: top-dose activity change, negative = inhibition, usual class: inhibitors; actives 0.72% (n = 360,000); also: % is scaled to controls: 0 for no effect and ±100 for the full control effect; nearly all actives have a fitted effect of over 55% in size
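qHTS (up to 57 uM final) was run with 24 h compound exposure of reporter cells at 37 °C. Each well was multiplexed: SteadyGlo luminescence measured ATXN2-luciferase expression after a fluorogenic Gly-Phe-AFC viability readout (25 uM final).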
HT1080 IDH1KD tx: kills HT-1080 cells with IDH1 knockdown; Potency, µM (top dose mostly 46.1 µM), without a hit: at the highest dose activity, negative = toxicity, usual class: cytotoxic; HT-1080 IDH1 knockdown viability, ATP luminescence, 48 h; actives 2% (n = 360,000);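 also: 0% = DMSO wells and -100% = cell-free medium wells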
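CellTiter-Glo luminescence after 48 h compound exposure at 37 degrees C of IDH1-knockdown HT-1080 cells in 5% FBS RPMI. %Activity scaled between DMSO wells and cell-free media wells, with curves fitted and assigned curve classes.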
The depositor's hits bear a star; i = inactive; ? = inconclusive; . = no result given; ! = not active in a repeat; [ ] = dose if it differs, or a comment. Only some compounds are listed: those with a hit (about 6.2% of all), similar ones and a draw of the others. Calls follow the shape of the dose curve; as a rule, active = well fitted curve in the direction sought with a large enough effect; inconclusive = small, poorly fitted or top-dose-only effect, or another doubt; inactive = no such curve, though single readings can be large; an effect the other way counts as inactive or inconclusive. Potency is read from the fitted curve at half-maximal effect.

SMILES	KB-3-1 cytotox	ATXN viability	KB-V1 MDR tox	HT1080-NT tox	ATXN2 expr inh	HT1080 IDH1KD tx
O=C(Nc1ccccc1)N(CCc1nc2ccccc2[nH]1)C1CCCC1	i	i	16µM*	-18%	8%	1%
COC(=O)C1=C(C)N(Cc2ccccc2)C(=O)N[C@H]1c1ccc(Br)cc1	i	i	i	-9%	-23%	-6%
CC1=C(C(=O)N(C(C)C)C(C)C)CC(CC(=O)NC2CC2)C(=O)N1Cc1ccc(C(C)(C)C)cc1 (centres undefined)	i	i	?	-7%	-20%	2%
OC(c1ccc(Cl)cc1)c1ncc(-c2ccc(Oc3ccccc3)cc2)[nH]1 (centres undefined)	?	?	i	23µM*	?	23µM*
CCCN(c1ccc(OCC)cc1)S(=O)(=O)c1ccc2c(c1)NC(=O)CO2	?	i	1.6µM*	-4%	-1%	-15%
Cc1nc(NCc2ccccn2)c2c3c(sc2n1)CCCC3	i	i	i	-25%	-24%	-21%
CN(C)C(=O)CCC(=O)NCC1Cc2cccc(-c3ccccc3C(F)(F)F)c2O1 (centres undefined)	.	i	.	.	.	.
Cc1ccccc1NC(=S)N(CCN(C)C)C(C)c1ccccn1 (centres undefined)	i	i	16µM*	15%	4%	9%
Cc1ccc(-c2noc(CC(=O)c3ccc([N+](=O)[O-])cc3)n2)cc1	i	i	16µM*	0%	-8%	0%
O=C(Nc1ccc(F)cc1)Nc1sccc1-c1nc2ccccc2s1	i	?	i	16µM*	-20%	18µM*
Cc1c(C)c2c(c(C)c1O)CC[C@@](C)(C(=O)O)O2	.	i	.	.	.	.
O=C(NC1CCCCC1)c1ccc(S(=O)(=O)NCc2ccco2)cc1	i	?	15µM*	7%	1%	7%
Cc1ccc(/C=N/NC(=O)c2cc(C3CC3)nc3ccccc23)o1	?	?	?	?	?	5.8µM*
Cc1ccccc1C[n+]1cccc2ccccc21	?	i	i	23%	-3%	-9%
O=C(N/N=C1\CCc2ccccc21)c1ccccc1O	i	i	21µM*	?	?	?
CC(=O)c1ccc(F)c(-c2cc(C)cc3c2OC(CNC(=O)c2ccnn2C)C3)c1 (centres undefined)	.	i	.	.	.	.
CCOc1cc(CNn2cn[nH]c2=S)cc(Cl)c1OCc1ccccc1F	i	i	16µM*	-7%	-13%	-4%
CCc1nc2c(OCc3ccccc3C)cccn2c1N(C)C(=O)C(C)C	i	i	i	-6%	-25%	4%
COc1ccc(C(=O)N=c2nc(-c3ccccc3)n(-c3ccccc3)s2)cc1	i	.	i	.	.	.
Cc1ccc(Oc2ccc(S(=O)(=O)NCC(C)(C)N3CCOCC3)cc2)cc1	?	i	12µM*	-19%	-20%	-11%
Cc1ccc(-c2cn(-c3ccccc3)c3[n+]2CCCS3)cc1	1.8µM*!	i	i	?	?	?
C[C@@]12C(C[C@H](O)[C@@]34C[C@@H](CCC13)[C@@H](CO)C4=O)[C@](C)(C(=O)O)CC[C@@H]2O (some centres undefined)	i	i	i	29µM*	-17%	?
COc1cccc(OC)c1OCCCc1c(C)n[nH]c1C	i	i	18µM*	2%	-1%	1%
CC(=O)c1ccc(NC(=O)Nc2ncn(Cc3cccc(C)c3)n2)cc1	i	i	16µM*	-2%	8%	16%
Cc1ccc(S(=O)(=O)N(CC(=O)N2CCN(c3ccccc3F)CC2)C2CCCCC2)cc1	?	i	4.6µM*	-1%	-11%	-11%
SMILES	KB-3-1 cytotox	ATXN viability	KB-V1 MDR tox	HT1080-NT tox	ATXN2 expr inh	HT1080 IDH1KD tx
Cc1c(CN2CCC(CO)(CCOc3ccccc3)CC2)[nH]c2c(Cl)cccc12	?	?	?	21µM*	?	18µM*
Cc1ccc(Cl)cc1NC(=O)Nc1nnc(N2CCCC(C)C2)s1 (centres undefined)	i	.	i	.	.	.
CCOC(=O)c1c(NC(=O)Cc2ccccc2)sc2c1CCN(CC)C2	i	i	i	5%	-13%	-21%
O=C(CCC1CCCC1)Nc1ccccc1-c1ccccc1	i	i	18µM*	-1%	10%	-5%
COc1cc(C#Cc2c(-c3cncn3C)n(C)c3ccc(-c4cnc(N5CCOCC5)nc4)cc23)cc(OC)c1	i	i	i	-10%	?	-5%
CCN(CC)CCCNC(=O)c1sc2nc(-c3ccc(F)cc3)cn2c1C	i	?	16µM*	?	3%	?
CS(=O)(=O)c1ccc2nc(NC(=O)Nc3cccc(Cl)c3)sc2c1	i	?	?	?	-16%	11µM*
N#C/C(C(N)=O)=c1/ccc2c(c1)N1C3=C(CCCC3)CC3CCCCC31N=2 (centres undefined)	?	?	23µM*	-3%	-22%	-3%
COCCN1CCC(CNCc2cn(-c3cc(C)ccc3C)nc2-c2ccccc2)C1 (centres undefined)	i	?	i	26µM*	.	?
CCC(CC)C(=O)N1CCc2cc(OC)c(OC)cc2C1COc1ccc2c(C)cc(=O)oc2c1 (centres undefined)	i	i	?	.	3%	.
COCCCNC(=S)NC(=O)c1ccc(C)cc1	i	i	18µM*	0%	43%	14%
Cc1c(C2(c3cc(C(C)C)c(O)c(Br)c3C)OS(=O)(=O)c3ccccc32)cc(C(C)C)c(O)c1Br	i	.	i	.	.	.
Cc1c(C(=O)N2CCCC2)sc2ncnc(NCCCN3CCOCC3)c12	.	i	.	.	.	.
Cc1ccccc1CS(=O)(=O)Cc1ccc(C(=O)NCCc2ccc(Cl)cc2)o1	i	.	i	.	.	.
OC(CN1CCCCC1)Cn1c2ccc(Cl)cc2c2cc(Cl)ccc21 (centres undefined)	?	?	?	21µM*	?	?
Cc1cc(C)c2oc(C(=O)Nc3ccc(S(=O)(=O)N4CCCCC4)cc3)cc(=O)c2c1	i	i	i	.	6%	.
O=c1[nH]c2cc3c(cc2cc1CN(Cc1nnnn1C1CCCC1)C1CCCC1)OCCO3	23µM*	i	i	1%	22%	-26%
COC(=O)c1c(-c2cccc3ccccc23)csc1NC(=O)Cc1ccc(OC)c(OC)c1	?	i	i	-24%	-19%	?
O=C(Cc1ccc(Cl)cc1)NN1C(=O)c2ccccc2C1=O	i	i	i	15%	1%	11%
Cc1ccc2nc(C(F)(F)F)c(C#N)c(N)c2c1	?	i	?	?	-36%	10µM*
